Assay results published in ChEMBL document CHEMBL1201862, “PubChem BioAssay data set” (2004).
In all, about 400,000 compounds went through this assay and about 2,100 (0.53%) were called active. Inconclusive results (about 14%) are left out. The rule behind the calls is not given here. What follows is part of a selection rich in actives, with near analogues and random picks from the rest.

target: Ataxin-2 (Homo sapiens) (UniProt Q99700); experiment: qHTS for Inhibitors of ATXN expression.; format: functional
Sequence (Q99700 whole entry): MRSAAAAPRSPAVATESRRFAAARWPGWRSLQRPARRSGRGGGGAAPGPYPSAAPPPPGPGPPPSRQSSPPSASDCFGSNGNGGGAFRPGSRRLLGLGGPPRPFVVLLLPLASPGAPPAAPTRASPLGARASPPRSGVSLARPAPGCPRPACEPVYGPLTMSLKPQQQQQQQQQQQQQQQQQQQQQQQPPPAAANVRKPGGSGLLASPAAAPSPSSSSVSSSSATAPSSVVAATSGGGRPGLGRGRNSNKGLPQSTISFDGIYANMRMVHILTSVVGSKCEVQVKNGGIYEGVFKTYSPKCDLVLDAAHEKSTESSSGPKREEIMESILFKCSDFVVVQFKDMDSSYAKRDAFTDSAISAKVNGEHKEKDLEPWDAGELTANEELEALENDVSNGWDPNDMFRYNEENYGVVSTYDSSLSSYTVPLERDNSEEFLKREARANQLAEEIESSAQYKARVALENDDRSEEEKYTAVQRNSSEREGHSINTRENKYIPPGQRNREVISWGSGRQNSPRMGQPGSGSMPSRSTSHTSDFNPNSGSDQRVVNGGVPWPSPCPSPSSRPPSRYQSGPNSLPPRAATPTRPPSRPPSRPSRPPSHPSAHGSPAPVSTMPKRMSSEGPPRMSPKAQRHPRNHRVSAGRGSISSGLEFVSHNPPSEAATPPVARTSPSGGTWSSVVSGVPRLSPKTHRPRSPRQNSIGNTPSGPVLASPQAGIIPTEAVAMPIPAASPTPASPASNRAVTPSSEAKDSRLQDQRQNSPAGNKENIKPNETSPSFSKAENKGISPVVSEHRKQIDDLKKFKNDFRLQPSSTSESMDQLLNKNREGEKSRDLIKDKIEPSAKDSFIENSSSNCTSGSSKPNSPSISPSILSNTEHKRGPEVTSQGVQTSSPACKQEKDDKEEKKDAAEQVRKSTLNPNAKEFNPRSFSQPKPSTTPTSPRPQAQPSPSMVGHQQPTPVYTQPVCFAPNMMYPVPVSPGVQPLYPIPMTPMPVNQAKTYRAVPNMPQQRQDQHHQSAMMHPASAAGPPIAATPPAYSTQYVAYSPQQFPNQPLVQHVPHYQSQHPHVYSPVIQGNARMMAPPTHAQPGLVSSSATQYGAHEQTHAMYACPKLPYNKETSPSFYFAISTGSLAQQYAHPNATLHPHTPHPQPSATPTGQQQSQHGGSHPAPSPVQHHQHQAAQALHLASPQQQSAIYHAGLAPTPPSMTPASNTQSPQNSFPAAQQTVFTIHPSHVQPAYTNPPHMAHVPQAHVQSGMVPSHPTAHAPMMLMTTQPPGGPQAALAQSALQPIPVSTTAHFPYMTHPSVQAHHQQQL

Compound | Potency
CC(=O)c1sc2nc(C)c3c(c2c1N)CCCC3 | inactive
CC12CCC(C(=O)N(CC3CO3)C1=O)C2(C)C (stereo not given) | inactive
CCOc1cc(/C=N/NC(=O)C(C)Sc2ccccc2)ccc1O (stereo not given) | inactive
COc1cc(C(=O)NCCCNc2nc3cc(C)c(C)cc3cc2C#N)cc(OC)c1OC | inactive
C=C1[C@@H](O)[C@H](CC(C)C)N(Cc2ccccc2Br)S1(=O)=O | 28.2 µM (active)
COC(=O)C1=C(C)N(c2ccc(OC)cc2)C(C)=C(C(=O)OC)C1c1ccccc1 | inactive
CCOc1ccc(NC(=O)CN2CCN(CC(=O)Nc3ccccc3OC)CC2)cc1 | inactive
Cc1c(C2(O)CCCCC2)[nH]c2cc(C(F)(F)F)ccc12 | 35.5 µM (active)
COc1cccc(C(C(=O)NC(C)(C)C)N(C(=O)CCC(=O)Nc2cc(C)on2)c2ccc3c(c2)OCCO3)c1OC (stereo not given) | inactive
O=c1c2c(-c3ccccc3)csc2nc2c3ccccc3c(NCCN3CCOCC3)nn12 | inactive
O=C(Nc1cccc(Cl)c1)NC1CC2CCC(C1)N2Cc1ccco1 (stereo not given) | inactive
Oc1nc(N2CCOCC2)cc2ccccc12 | inactive
COc1ccc(CNc2cc(C)nc3ccc(OC)cc23)cc1 | inactive
O=c1c2ccccc2oc2cc(NCCCn3ccnc3)ccc12 | inactive
O=C(O)CC1SC(N/N=C/C2CC=CCC2)=NC1=O (stereo not given) | inactive
CCCCNC(=O)C(C)N(CCN(C)C)C(=O)CCCN1C(=O)NC(c2ccc(Cl)cc2)C(C(=O)OCc2ccccc2)=C1C (stereo not given) | 25.1 µM (active)
CCN(CC)c1ccc(C(=C2C=CC(=[N+](CC)CC)C=C2)c2ccc(N(CC)CC)cc2)cc1 | 10 µM (active)
COCCN(Cc1ccccc1)C(=O)c1cccc(S(=O)(=O)N2CCCc3ccccc32)c1 | inactive
CC1CSc2n1c(-c1ccccc1)c[n+]2-c1cccc(C(F)(F)F)c1 (stereo not given) | inactive
Cc1cccc(NC(=O)c2nc(S(=O)(=O)Cc3ccccc3)ncc2Cl)c1 | 35.5 µM (active)
CSC1=NCCN1S(=O)(=O)c1ccc(F)cc1 | inactive
CCOc1cccc(C2c3c(-c4cc(C)ccc4O)n[nH]c3C(=O)N2Cc2ccco2)c1 (stereo not given) | 39.8 µM (active)
CN(C)S(=O)(=O)c1cccc(NC(=O)CSc2cccc3cccnc23)c1 | 39.8 µM (active)
Oc1ccc(NCc2cccc(OCc3ccccc3)c2)cc1 | 28.2 µM (active)
CC(C)NC(=O)Nc1ccc2c(c1)C(=O)N([C@H](C)CO)C[C@H](C)[C@@H](CN(C)Cc1ccc(C(F)(F)F)cc1)OCCCC[C@H](C)O2 | 20 µM (active)

Compound | Potency
CCOC(=O)c1c(C)[nH]c(C)c1C(=O)COC(=O)c1ccc([N+](=O)[O-])s1 | inactive
c1ccc(CNc2nc(NCCOc3ccccc3)c3sccc3n2)cc1 | 22.4 µM (active)
COCCNC(=O)/C(=C/c1ccccc1Cl)c1ccccc1 | inactive
CCOC(=O)NN=C1c2ccccc2-c2nc3nonc3nc21 | 3.77 µM (active)
c1cn2c(NC3CCCCC3)c(-c3ccc(SC4CCCCC4)cc3)nc2cn1 | inactive
Cc1ccc(-c2csc(N3CCN(CCCn4c(-c5ccncc5)nc5ccccc54)CC3)n2)cc1 | 35.5 µM (active)
COC(CN(C)C(=O)c1cn(C)c2ccc(S(=O)(=O)N(C)C3CCCCC3)cc2c1=O)OC | inactive
CC(C)CNC(=O)COC(=O)c1c2c(nc3ccccc13)/C(=C\c1cccs1)CC2 | inactive
O=c1nc2n(CCO)c3ccccc3cc-2c(=O)[nH]1 | inactive
COc1ccc(CNC[C@@H](CCCCN(C)Cc2ccc(OC)cc2)N2C[C@H](c3ccccc3)N(CCc3ccc(Cl)c(Cl)c3)C(=O)C2=O)cc1 | 25.1 µM (active)
COc1ccc(-c2oc(NC(=O)CCl)c(C#N)c2-c2ccc(OC)cc2)cc1 | 31.6 µM (active)
COc1ccc(S(=O)(=O)NCC2CCCN(C(=O)c3cccnc3)C2)cc1 (stereo not given) | inactive
O=C(N/N=C/c1ccc(O)cc1)Nc1cccc2nsnc12 | inactive
C(=N\NC1=NCCN1)/c1ccncc1 | inactive
CC(C)C[C@H]1CN=C(Nc2ccccc2)N1CCCC1CCCCC1 | 22.4 µM (active)
CC(C)C1C(=O)N(Cc2cn(CCC3OCCCO3)nn2)CCS(=O)(=O)N1Cc1ccc(-c2ccc(Cl)c(Cl)c2)cc1 (stereo not given) | 31.6 µM (active)
Cc1cccc(N2CC(C(=O)Nc3ccc(S(=O)(=O)Nc4nccs4)cc3)CC2=O)c1C (stereo not given) | inactive
CC(=O)N(C1=C(Cl)C(=O)c2ccccc2C1=O)C1CCCCC1 | inactive
N=c1c(C(=O)NC2CCCC2)cc2c(=O)n3ccccc3nc2n1CCCN1CCOCC1 | inactive
COC(=O)c1ccc(C2C(C#N)=C(N)Oc3cc(O)ccc32)cc1 (stereo not given) | inactive
COc1ccc(NC(=O)c2c(NC(=O)CCC(=O)O)sc3c2CCCCC3)cc1 | inactive
COc1ccc(/C=C/C(=O)Nc2cccnc2)cc1OC | inactive
COCc1c(C(=O)N/N=C/c2c[nH]c3ccccc23)nnn1-c1nonc1N | inactive
CCOC(=O)c1ccc(Nc2cnc3ccccc3n2)cc1 | inactive
Cc1cc2nc(-c3cccnc3O)[nH]c2cc1C | inactive

Compound | Potency
Cc1ccc(OCCn2cc(/C=N/NC(=O)c3ccncc3)c3ccccc32)cc1 | inactive
COc1ccc(-c2c(C)c3ccc(O)c(CN4CCCC4)c3oc2=O)cc1OC | inactive
CC(C)n1/c(=N/C(=O)c2ccco2)c(C#N)cc2c(=O)n3ccccc3cc21 | inactive
Cc1c(CCC(=O)O)c(=O)oc2c(C)c3occ(-c4ccc(Br)cc4)c3cc12 | inactive
Cc1cccn2c(=O)c3cc(C#N)c(=O)n(CCCN4CCOCC4)c3nc12 | inactive
N#Cc1c(N)n(CCNC(=O)c2cccs2)c2nc3ccccc3nc12 | inactive
COc1ccc(Cl)cc1NC(=O)COC(=O)c1ccc(C)o1 | inactive
CC(=O)Cn1c(=O)oc2ccccc21 | inactive
Clc1ccc2c(SCC3CO3)c3ccccc3nc2c1 (stereo not given) | 23.8 µM (active)
CC(=O)c1cn(Cc2ccccc2)c(=O)n(Cc2ccc(F)cc2)c1=O | inactive
Cc1ccc(NC(=O)C2CCCN2c2nn3c(=O)cc(C)nc3s2)cc1 (stereo not given) | inactive
COCC(C)OC(=O)c1c(N)n(CC(C)C)c2nc3ccccc3nc12 (stereo not given) | inactive
Cc1coc2c1C(=O)C(=O)c1c-2ccc2c(C)cccc12 | 10 µM (active)
COc1ccc(-c2cc(C(F)F)n3ncc(C(=O)Nc4cc(C)on4)c3n2)cc1 | inactive
Cc1ccc(C(C)NC(=O)C2CCCC2)c(C)c1 (stereo not given) | inactive
CC[C@@H]1C(c2cccc(Cl)c2)=NN(c2ccc(Br)cc2)[C@H]1C(=O)N1CCOC1=O | inactive
Cc1ccc(-c2cc(C(F)(F)F)n3ncc(C(=O)N4CCCCC4c4cccnc4)c3n2)cc1 (stereo not given) | inactive
CCN1CCc2c(C#N)c(N3CCOCC3)nc(NCCO)c2C1 | inactive
O=C1NC(Cc2ccc(O)cc2)c2nc3cc(F)c(F)cc3c(=O)n2-c2cc3ccccc3cc21 (stereo not given) | 35.5 µM (active)
Brc1ccc(OCc2nnnn2-c2ccccc2)cc1 | inactive
O=C(CC1Sc2ccccc2NC1=O)OCc1cc(=O)oc2cc(O)ccc12 (stereo not given) | inactive
C=CCN=C(S)Nc1ccc(C(N)=O)cc1 | inactive
CC(=O)c1ccc(-c2cnc3c(NC=O)cc(-c4ccccc4Oc4ccccc4)cn23)cc1 | inactive
CC(=O)C1=C(C)NC(SCC(=O)Nc2nc3ccccc3s2)=C(C#N)C1c1ccc(Cl)cc1 (stereo not given) | inactive
CCN(CC)c1ccc(/C=C/c2cc(-c3ccccc3)c3ccccc3n2)cc1 | inactive

Compound | Potency
COc1ccc(NC(=S)N(CCCN2CCCC2)Cc2cccn2Cc2ccc(Cl)cc2)cc1Cl | 39.8 µM (active)
O=S(=O)(Nc1nc2n(n1)C(c1ccc(F)cc1)C=C(c1ccccc1)N2)c1ccccc1 (stereo not given) | inactive
CCNc1cccc2c1C(=O)N(C)C2=O | inactive
CC(C)c1ccc(C2C(C#N)=C(N)Oc3c2oc(CO)cc3=O)cc1 (stereo not given) | inactive
Cc1ccc(-c2nc3cc(Br)cnc3nc2-c2ccc(C)cc2)cc1 | inactive
CCCCCC(=O)N1C[C@@H](n2cc(-c3ccc(F)cc3)nn2)[C@H](O)C[C@@H]1c1ccc(Cl)cc1 | 31.6 µM (active)
O=C(Nc1ccc(S(=O)(=O)Nc2nccs2)cc1)c1nn(-c2ccccc2)ccc1=O | inactive
CC1=CC(=O)C=C(C)C1=NOC(=O)/C=C\c1ccccc1 | inactive
O=C(NNC(=O)c1ccc(Cl)cc1Cl)c1cnccn1 | inactive
CCCCCn1c(N2CCC(Cc3ccccc3)CC2)nc2c1c(=O)[nH]c(=O)n2C | 28.2 µM (active)
COCCCNC(=S)N/N=C/c1ccc2c(c1)OCO2 | inactive
COCCN1C=C(C(=O)OC)C(c2ccccc2Cl)C(C(=O)OC)=C1 | inactive
CC1CCN(S(=O)(=O)c2ccc(NC(=O)CN3CCCC3)cc2)CC1 | inactive
CC(C)c1cc(N2CCOCC2)n2ncc(-c3ccccc3)c2n1 | inactive
CCCCCOc1ccc(Br)cc1CSC(=N)N | 35.5 µM (active)
Cc1cccc(NC2=NC(=O)/C(=C/c3cccnc3)S2)c1 | inactive
O=C(OCCN1C(=O)c2cccc3c(N4CCOCC4)ccc(c23)C1=O)c1ccccc1Cl | inactive
Nc1nc2nccc(-c3cccnc3)n2n1 | inactive
COc1ccc(-n2nc3c(N4CCCC(C(=O)NCc5cccc(F)c5)C4)nnc(C)c3c2C)cc1 (stereo not given) | 20 µM (active)
Cc1cc(NN)nc(NS(=O)(=O)c2ccc(Cl)cc2)n1 | inactive
CCc1cc(CNC(=O)CC2C(=O)NCCN2Cc2ccc(-c3ccccc3)cc2)on1 (stereo not given) | 35.5 µM (active)
COCC(C)n1c(SCc2ccc(C(=O)OC)cc2)nc2ccccc2c1=O (stereo not given) | inactive
COC(C(=O)N/N=C(\C)CC(=O)Nc1ccc(N(C)C)cc1)c1ccccc1 (stereo not given) | 31.6 µM (active)
O=C(OCC1CCNCC1)c1ccc(F)cc1 | inactive
O=C(O)c1cc(/C=C/c2ccc(N3CCOCC3)cc2)nc2ccccc12 | inactive
